# Columns and labels:
# [1] = system: Human papillomavirus type 1a protein E7 (residues 44-93); assay: HPV1a E7 fragment binders on microarrays, primary screen, biochemical, small-molecule microarray, residues 44-93, 635 nm fluorescence (AID 1108); conditions: small-molecule microarray binding, fluorescence 635 nm; higher = more signal;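 note: E7 fragment applied at 1 µg/mL in TBST for 1 h at 4 C; score combines spot fluorescence with its signal to noise ratio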
# [2] = modulators of HCV replicon luciferase signal, primary screen, HCV replication inhibitor project, Huh7 cells, luciferase reporter (AID 1109); conditions: 48 h, higher = more signal;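 note: huh7 hepatoma cells harbouring a luciferase neomycin HCV replicon reporter; luciferase luminescence as measure of HCV replicon replication; test concentration not given here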
# [3] = target: Left-right determination factor 2 (Homo sapiens) (UniProt O00292); assay: LEFTY2 binders on small-molecule microarrays, primary screen, biochemical, small-molecule microarray, 635 nm fluorescence scan (AID 1110); conditions: LEFTY2 binding, higher = more signal
# Sequence of Left-right determination factor 2 (Homo sapiens) (O00292 whole entry, looked up): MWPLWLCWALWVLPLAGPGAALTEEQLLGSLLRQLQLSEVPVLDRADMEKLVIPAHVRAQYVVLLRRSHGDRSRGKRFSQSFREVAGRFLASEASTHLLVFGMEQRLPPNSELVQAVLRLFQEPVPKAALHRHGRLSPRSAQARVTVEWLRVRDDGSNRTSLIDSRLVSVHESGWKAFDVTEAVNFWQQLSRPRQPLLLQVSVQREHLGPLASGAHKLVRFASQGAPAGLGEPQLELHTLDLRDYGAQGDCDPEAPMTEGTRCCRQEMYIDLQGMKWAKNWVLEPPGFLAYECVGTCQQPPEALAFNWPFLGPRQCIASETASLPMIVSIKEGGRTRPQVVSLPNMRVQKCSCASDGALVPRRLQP
# [4] = target: Calmodulin-1 (Homo sapiens) (UniProt P0DP23); assay: CALM1 binders on microarrays, EGTA buffer, profiling panel, biochemical, small-molecule microarray, Cy5-labelled CALM1 (AID 1111); conditions: Cy5-CALM1 binding fluorescence, higher = more signal;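 note: labelled calmodulin applied in Tris saline Tween buffer holding calcium plus EGTA and DTT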
# [5] = target: Calmodulin-1 (Homo sapiens) (UniProt P0DP23); assay: calcium-bound CALM1 binders on microarrays, profiling panel, artefact control for SMM control-protein annotation, biochemical, small-molecule microarray, Cy5-labelled CALM1, plus calcium (AID 1112); conditions: Cy5-CALM1 binding fluorescence, higher = more signal;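 note: score merges spot fluorescence with signal to noise from triplicate slides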
# [6] = small-molecule microarray binders of probe aWnt5a, primary screen, biochemical, biotinylated probe, 635/667 nm fluorescence (AID 1113); conditions: higher = more signal;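 note: score merges 667 nm fluorescence intensity with signal-to-noise per printed feature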
# [7] = small-molecule microarray binders of probe aShh, primary screen, biochemical, biotinylated probe, 635/667 nm fluorescence (AID 1114); conditions: higher = more signal;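 note: probe is biotin-labelled aShh protein from a stem cell growth factor screen; measures binding of labelled protein to compounds printed on the slide; score merges feature fluorescence at 667 nm with signal-to-noise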
# [8] = small-molecule microarray binders of probe aNog, primary screen, biochemical, biotinylated probe, 635/667 nm fluorescence (AID 1115); conditions: higher = more signal;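 note: probe is biotinylated aNog protein used at 0.15 µg/mL for 1 h at 4 C; z-score combines 667 nm fluorescence of each spot with its signal to noise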
# [9] = target: Torsin-1A-interacting protein 1 (Homo sapiens) (UniProt Q5JTV8); assay: LAP1 binders from COS7 cell lysate, primary screen, small-molecule microarray, 635/667 nm fluorescence (AID 1116); conditions: COS7-hLAP1 lysate binding, 635 nm fluorescence, higher = more signal
# Sequence of Torsin-1A-interacting protein 1 (Homo sapiens) (Q5JTV8 whole entry, looked up): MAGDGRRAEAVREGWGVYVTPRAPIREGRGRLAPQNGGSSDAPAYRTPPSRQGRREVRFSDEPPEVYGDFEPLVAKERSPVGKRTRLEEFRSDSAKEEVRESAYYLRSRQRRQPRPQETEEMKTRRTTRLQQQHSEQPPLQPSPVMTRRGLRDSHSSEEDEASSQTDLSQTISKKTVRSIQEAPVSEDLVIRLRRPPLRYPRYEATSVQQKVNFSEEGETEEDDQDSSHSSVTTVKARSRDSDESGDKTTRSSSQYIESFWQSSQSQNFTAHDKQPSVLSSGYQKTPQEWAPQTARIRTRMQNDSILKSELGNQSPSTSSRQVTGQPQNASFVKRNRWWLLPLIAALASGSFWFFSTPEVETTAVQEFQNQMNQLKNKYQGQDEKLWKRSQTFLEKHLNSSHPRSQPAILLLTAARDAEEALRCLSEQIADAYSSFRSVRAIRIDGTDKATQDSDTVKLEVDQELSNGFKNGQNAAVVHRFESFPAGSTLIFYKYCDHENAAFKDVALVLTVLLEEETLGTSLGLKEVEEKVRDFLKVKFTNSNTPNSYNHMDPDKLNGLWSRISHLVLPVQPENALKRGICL
# [10] = target: Alpha-bungarotoxin (Bungarus multicinctus) (UniProt P60615); assay: alpha-bungarotoxin binders on microarray, profiling panel, artefact control for SMM control protein annotation, biochemical, small-molecule microarray, Alexa647 label, 635/667 nm fluorescence (AID 1117); conditions: alpha-BTX-A647 binding fluorescence, higher = more signal
# Sequence of Alpha-bungarotoxin (Bungarus multicinctus) (P60615 whole entry, looked up): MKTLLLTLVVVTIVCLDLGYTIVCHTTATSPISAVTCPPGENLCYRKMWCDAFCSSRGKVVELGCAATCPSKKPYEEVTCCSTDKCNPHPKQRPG
Compound,composite z-score [1],z-score [2],composite z-score [3],composite z-score [4],composite z-score [5],composite z-score [6],composite z-score [7],composite z-score [8],composite z-score [9],composite z-score [10]
COCCOC(=O)N1C(=O)[C@@]2(c3cc(C#CCCO)ccc31)[C@H](C(=O)NC[C@H](O)c1ccccc1)[C@H]1C(=O)O[C@H](c3ccccc3)[C@H](c3ccccc3)N1[C@@H]2c1ccc(OCCO)cc1,1.08,-0.646,0.532,1.09,-0.191,-0.197,-0.23,-0.456,0.274,0.895
Cc1cccc(/C=C/C=O)c1,0.63,0.33,-0.478,0.613,0.207,-0.0944,-0.214,-0.104,-0.476,0.549
COC(=O)[C@@]1(Cc2ccccc2)[C@H]2c3cc(C(=O)N(C)C)n(Cc4cc(F)c(F)c(F)c4)c3C[C@H]2CN1C(=O)c1ccccc1,1.28,-1.87,-0.762,1.39,0.449,0.216,0.415,1.79,0.845,0.517
COc1cc2c(cc1O)C(c1ccc(CN3CCCC3)cc1)N(Cc1sc3ccccc3c1Cl)CC2 (stereo not given),0.573,-2.57,0.82,0.26,-0.935,-0.0036,-0.0626,0.151,0.0494,0.518
COc1ccc(C(O)C2C=CC3C(=O)N(c4ccccc4)C(=O)C3N2Nc2ccccc2)c2ccccc12 (stereo not given),-0.34,-1.91,-0.608,1.25,0.851,-0.0792,-0.218,0.941,0.814,0.93
NC(=O)NCC#Cc1ccc2c(c1)[C@]1(C(=O)N2)[C@H](c2ccc(O)cc2)N2[C@H](c3ccccc3)[C@H](c3ccccc3)OC(=O)[C@H]2[C@@H]1C(=O)N1CCN(c2ncccn2)CC1,0.237,-0.762,0.158,0.301,0.476,-0.13,-0.349,0.789,0.811,0.772
NC(=O)NCC#Cc1ccc2c(c1)[C@]1(C(=O)N2)[C@H](C(=O)NC[C@H](O)c2ccccc2)[C@H]2C(=O)O[C@H](c3ccccc3)[C@H](c3ccccc3)N2[C@@H]1c1ccccc1OCCO,1.41,-1.49,-0.914,0.103,-0.134,-0.139,-0.301,0.665,0.433,3.26
C=CCC(OC(C)=O)[C@@H]1[C@@H](N(Cc2ccc(-c3ccccc3)cc2)C(=O)c2ccc(C)cc2)c2cc(OCCCO)ccc2N1C(=O)c1ccc2ccccc2n1 (stereo not given in full),-0.6,-0.41,0.755,-0.248,0.24,-0.14,-0.181,0.496,0.234,-0.0983
[N-]=[N+]=Nc1ccccc1[C@@H]1OC(c2ccc(OCCCO)cc2)=N[C@]1(CCS(=O)(=O)c1ccccc1)C(=O)O,1.42,0.666,0.459,1.35,0.304,0.383,-0.0146,-0.0345,0.677,1.55
O=C1O[C@@H](c2ccccc2)[C@@H](c2ccccc2)N2[C@@H](c3ccc(O)cc3)[C@]3(C(=O)Nc4ccccc43)[C@@H](C(=O)N3CCCCCCC3)[C@H]12,1.47,-1.93,0.695,2.86,1.61,1.37,2.07,-0.531,4.6,3.12
CS(=O)(=O)CCOC(=O)C1=CC(c2ccc(CO)cc2)=CC(c2cccs2)N(Cc2cccc(OC(F)(F)F)c2)C=C1C(=O)OCCS(C)(=O)=O (stereo not given),0.869,-2.19,0.192,1.75,0.707,0.0044,-0.102,-0.475,0.796,0.904
O=C1OCC=C[C@H]2OC34C=CCN(c5ccc6ccccc6c5)C(=O)[C@H]3N(CCO)C(=O)[C@@H]4[C@@H]12 (stereo not given in full),-0.589,-0.727,-1.99,-0.245,0.716,-0.152,0.191,0.0721,-0.831,-0.74
C[N+](C)(C)CCCCNC(=O)[C@H]1C[C@H]2C(=O)N3CCC[C@H]3C(=O)N2[C@H]1c1ccc(O)cc1,0.257,-1.25,1.28,-0.546,-0.368,-0.0236,-0.0146,-0.0662,2.01,1.57
C[n+]1ccc2ccc(O)cc2c1,0.642,-0.337,0.92,-0.825,-1.61,-0.124,-0.0804,-0.323,1.62,0.273
Cc1ccc(S[C@]2(C(=O)NCc3ccccc3)CC(=O)N(Cc3cc(C(F)(F)F)cc(C(F)(F)F)c3)[C@@H]2c2ccc(CO)cc2)cc1,-0.115,-0.763,-0.637,-0.477,0.187,-0.12,0.516,0.0538,-0.712,-0.302
O=C1c2ccccc2[C@@]2(Cc3ccccc3N(Cc3ccccc3)C2=O)[C@H](c2ccc(CO)cc2)N1Cc1ccccc1C(F)(F)F,-0.648,-0.353,-1.3,-0.457,-0.176,-0.157,0.0684,0.549,0.0154,-0.32

# — PubChem BioAssay
